PubChem BioAssay (Tox21)
Where “and” joins values, the source holds several entries; their conditions need not be identical. Identical values can stand only once. Results filed as inconclusive are left out. Entries that show only a call come without a potency. Where a structure was tested more than once in an assay, its records may differ in their call. Calls of active or inactive are those of the source. Unless noted, the call rests on the fitted dose curve; in most records, active means well fitted curve in the direction sought with a large enough effect in the repeat runs; inconclusive means weak or mixed curves; inactive means no such curve, though single readings can be large; an effect the other way counts as inactive or inconclusive.

Assays:
[1] = target: Acetylcholinesterase (Homo sapiens) (UniProt P22303); assay: Acetylcholinesterase (AChE) small molecule antagonists: enzyme-based qHTS assay (AID 1347397; calls by dose curve; further: nearly all actives have a fitted effect of over 55% in size; further: potency means the concentration at half of the fitted maximal effect); conditions: Potency: AChE enzyme activity inhibition
Method in brief: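 Compound or DMSO vehicle was pin-transferred onto recombinant human AChE (50 mU/mL as dispensed) and left 30 min at room temperature. Acetylthiocholine with DTNB then started the reaction, read colorimetrically 10 min later.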

[2] = target: Acetylcholinesterase (Homo sapiens) (UniProt P22303); assay: Acetylcholinesterase (AChE) small molecule antagonists: fluorescence cell-based qHTS assay (AID 1347398; calls by dose curve; further: nearly all actives have a fitted effect of over 50% in size; further: potency means the concentration at half of the fitted maximal effect); conditions: Potency: AChE activity
Method in brief: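 Using neuroblastoma SH-SY5Y cells as the enzyme source, test chemicals are preincubated 30 min at 37 C; AChE-driven acetylthiocholine cleavage is then quantified by thiocholine-dependent Thiolite Green fluorescence after 40 min at room temperature.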

[3] = target: Acetylcholinesterase (Homo sapiens) (UniProt P22303); assay: Acetylcholinesterase (AChE) small molecule antagonists: enzyme-based qHTS assay with human liver microsomes (AID 1347399; calls by dose curve; further: nearly all actives have a fitted effect of over 60% in size; further: potency means the concentration at half of the fitted maximal effect); conditions: Potency: qHTS inhibition
Method in brief: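 Recombinant human AChE (50 mU/mL in the enzyme mix) and human liver microsomes (0.25 mg/mL final) were preincubated with compound and NADPH (0.25 mg/mL final) for 30 min at 37 C. Acetylthiocholine/DTNB was then added; thiocholine was read colorimetrically after 10 min at room temperature.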

[4] = target: Cytochrome P450 2D6 (Homo sapiens) (UniProt P10635); assay: Cytochrome P450 Family 2 Subfamily D Member 6 (CYP2D6) small molecule antagonists: luciferase reporter qHTS assay (AID 1671196); further: nearly all actives have a fitted effect of over 50% in size; further: potency means the concentration at half of the fitted maximal effect
Method in brief: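 Room-temperature luminescent CYP2D6 activity assay: compound preincubated 10 min with enzyme–substrate mix, NADPH-initiated reaction 1 h, detection reagent 20 min before reading.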

[5] = target: Cytochrome P450 2C19 (Homo sapiens) (UniProt P33261); assay: Cytochrome P450 Family 2 Subfamily C Member 19 (CYP2C19) small molecule antagonists: luciferase reporter qHTS assay (AID 1671197); further: nearly all actives have a fitted effect of over 65% in size; further: potency means the concentration at half of the fitted maximal effect
Method in brief: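 P450-Glo CYP2C19 screening system; proluciferin substrate; DMSO compound stocks; 10 min RT preincubation; NADPH regeneration, 1 h at 37C; luciferin detection reagent, 20 min RT; luminescence as RLU.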

[6] = target: Cytochrome P450 2C9 (Homo sapiens) (UniProt P11712); assay: Cytochrome P450 Family 2 Subfamily C Member 9 (CYP2C9) small molecule antagonists: luciferase reporter qHTS assay (AID 1671198); further: nearly all actives have a fitted effect of over 50% in size; further: potency means the concentration at half of the fitted maximal effect
Method in brief: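 CYP2C9 activity was measured with a P450-Glo proluciferin substrate. Enzyme–substrate mix was held with compound for 10 min at room temperature, then NADPH regeneration solution was added for 1 h at 37C. Luciferin product was read as luminescence.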

[7] = target: Cytochrome P450 1A2 (Homo sapiens) (UniProt P05177); assay: Cytochrome P450 Family 1 Subfamily A Member 2 (CYP1A2) small molecule antagonists: luciferase reporter qHTS assay (AID 1671199); further: nearly all actives have a fitted effect of over 50% in size; further: potency means the concentration at half of the fitted maximal effect
Method in brief: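 Room-temperature CYP1A2 reaction with proluciferin substrate: compounds added from DMSO, 10 min preincubation, NADPH regeneration for 1 h. Luciferin detection reagent then added; luminescence recorded as RLU.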

[8] = target: Cytochrome P450 3A4 (Homo sapiens) (UniProt P08684); assay: Cytochrome P450 Family 3 Subfamily A Member 4 (CYP3A4) small molecule antagonists: luciferase reporter qHTS assay (AID 1671201); further: nearly all actives have a fitted effect of over 50% in size; further: potency means the concentration at half of the fitted maximal effect
Method in brief: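 Compounds in DMSO were pin-transferred onto CYP3A4 enzyme-substrate mix and held 10 min at room temperature. NADPH regenerating solution started the reaction for 1 h; luciferin detection reagent stopped it, and luminescence was read after 20 min.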

[9] = target: Voltage-gated inwardly rectifying potassium channel KCNH2 (Homo sapiens) (UniProt Q12809); assay: Human Ether-a-go-go-Related Gene (hERG) channel small molecule antagonists: fluorescence cell-based qHTS assay (AID 1671200)
Method in brief: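 Channel function was assessed by thallium flux. Cells seeded the previous day and kept at 37 C took up FluxOR II dye over 1 h in the dark at room temperature, then sat another 10 min before stimulation.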

Sequence of Cytochrome P450 2C9 (Homo sapiens) (P11712 whole entry, looked up): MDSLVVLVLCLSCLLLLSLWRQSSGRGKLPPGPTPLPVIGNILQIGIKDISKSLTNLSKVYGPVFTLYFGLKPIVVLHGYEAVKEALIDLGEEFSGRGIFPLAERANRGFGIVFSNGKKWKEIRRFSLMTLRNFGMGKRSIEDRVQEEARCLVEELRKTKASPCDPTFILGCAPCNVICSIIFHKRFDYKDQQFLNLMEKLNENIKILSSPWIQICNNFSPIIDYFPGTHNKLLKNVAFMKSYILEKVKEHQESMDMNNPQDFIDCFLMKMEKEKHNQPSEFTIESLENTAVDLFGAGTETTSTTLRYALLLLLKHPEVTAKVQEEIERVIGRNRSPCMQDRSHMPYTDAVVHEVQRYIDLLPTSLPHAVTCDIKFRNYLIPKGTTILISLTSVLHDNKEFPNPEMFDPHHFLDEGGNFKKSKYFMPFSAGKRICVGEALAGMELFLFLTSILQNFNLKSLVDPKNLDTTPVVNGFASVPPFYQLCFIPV
Sequence of Voltage-gated inwardly rectifying potassium channel KCNH2 (Homo sapiens) (Q12809 whole entry, looked up): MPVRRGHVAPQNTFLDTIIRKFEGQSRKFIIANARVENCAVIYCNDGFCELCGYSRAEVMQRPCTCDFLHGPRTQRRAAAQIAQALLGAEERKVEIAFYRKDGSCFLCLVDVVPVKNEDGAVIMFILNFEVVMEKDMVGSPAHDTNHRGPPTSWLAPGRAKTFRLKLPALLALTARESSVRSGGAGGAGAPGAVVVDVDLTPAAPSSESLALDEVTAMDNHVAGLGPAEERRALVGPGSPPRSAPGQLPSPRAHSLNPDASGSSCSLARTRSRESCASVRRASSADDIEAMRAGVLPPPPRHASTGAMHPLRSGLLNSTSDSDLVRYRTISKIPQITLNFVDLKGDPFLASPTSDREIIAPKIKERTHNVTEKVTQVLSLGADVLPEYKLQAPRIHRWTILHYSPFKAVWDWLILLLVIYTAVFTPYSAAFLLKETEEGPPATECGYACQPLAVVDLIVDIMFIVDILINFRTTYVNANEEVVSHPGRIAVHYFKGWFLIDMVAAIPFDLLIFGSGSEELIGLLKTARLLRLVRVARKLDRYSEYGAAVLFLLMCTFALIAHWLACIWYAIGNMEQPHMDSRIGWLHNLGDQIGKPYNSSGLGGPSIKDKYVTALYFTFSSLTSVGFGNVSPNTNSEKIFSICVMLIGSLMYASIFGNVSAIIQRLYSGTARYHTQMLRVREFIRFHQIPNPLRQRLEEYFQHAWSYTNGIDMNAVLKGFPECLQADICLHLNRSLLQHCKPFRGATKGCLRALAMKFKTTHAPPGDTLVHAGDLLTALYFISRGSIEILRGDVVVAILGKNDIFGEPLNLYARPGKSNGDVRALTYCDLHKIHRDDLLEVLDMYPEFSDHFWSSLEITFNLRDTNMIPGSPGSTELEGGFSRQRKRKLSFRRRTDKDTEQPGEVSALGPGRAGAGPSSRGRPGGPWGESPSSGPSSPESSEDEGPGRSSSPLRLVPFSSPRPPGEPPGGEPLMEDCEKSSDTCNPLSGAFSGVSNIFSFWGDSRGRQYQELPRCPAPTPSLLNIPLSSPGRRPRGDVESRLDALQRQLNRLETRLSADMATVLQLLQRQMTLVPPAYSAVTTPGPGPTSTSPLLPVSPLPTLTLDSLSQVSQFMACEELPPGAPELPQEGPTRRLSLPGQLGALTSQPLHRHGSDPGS
Sequence of Cytochrome P450 2D6 (Homo sapiens) (P10635 whole entry, looked up): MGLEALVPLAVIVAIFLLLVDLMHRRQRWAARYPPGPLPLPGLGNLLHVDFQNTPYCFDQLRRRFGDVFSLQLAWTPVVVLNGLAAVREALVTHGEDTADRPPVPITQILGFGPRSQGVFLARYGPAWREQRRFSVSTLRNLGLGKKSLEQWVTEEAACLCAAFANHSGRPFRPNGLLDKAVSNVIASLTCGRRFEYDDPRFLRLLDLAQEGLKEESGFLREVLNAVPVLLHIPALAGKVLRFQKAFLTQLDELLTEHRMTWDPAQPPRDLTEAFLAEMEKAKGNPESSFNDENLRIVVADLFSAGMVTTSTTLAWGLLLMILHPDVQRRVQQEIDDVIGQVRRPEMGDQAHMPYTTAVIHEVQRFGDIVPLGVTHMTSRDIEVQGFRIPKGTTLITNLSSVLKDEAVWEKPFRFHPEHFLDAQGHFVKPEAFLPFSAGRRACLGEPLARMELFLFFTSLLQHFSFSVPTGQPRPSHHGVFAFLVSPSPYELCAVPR
Sequence of Acetylcholinesterase (Homo sapiens) (P22303 whole entry, looked up): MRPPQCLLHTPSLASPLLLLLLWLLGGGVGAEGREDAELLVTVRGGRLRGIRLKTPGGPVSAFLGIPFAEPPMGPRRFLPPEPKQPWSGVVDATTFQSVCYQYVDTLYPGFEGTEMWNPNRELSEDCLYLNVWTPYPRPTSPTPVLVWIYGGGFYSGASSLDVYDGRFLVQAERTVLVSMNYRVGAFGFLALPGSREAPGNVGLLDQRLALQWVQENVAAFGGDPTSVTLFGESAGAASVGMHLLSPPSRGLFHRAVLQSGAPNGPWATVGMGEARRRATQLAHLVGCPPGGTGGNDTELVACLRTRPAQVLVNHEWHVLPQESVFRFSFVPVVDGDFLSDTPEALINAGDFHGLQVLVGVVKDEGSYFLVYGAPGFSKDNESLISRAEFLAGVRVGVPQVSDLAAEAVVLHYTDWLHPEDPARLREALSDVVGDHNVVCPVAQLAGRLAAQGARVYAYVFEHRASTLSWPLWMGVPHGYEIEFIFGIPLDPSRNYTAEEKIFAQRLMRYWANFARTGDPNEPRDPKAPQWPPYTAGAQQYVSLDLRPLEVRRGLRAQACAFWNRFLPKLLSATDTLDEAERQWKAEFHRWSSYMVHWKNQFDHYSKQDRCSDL
Sequence of Cytochrome P450 3A4 (Homo sapiens) (P08684 whole entry, looked up): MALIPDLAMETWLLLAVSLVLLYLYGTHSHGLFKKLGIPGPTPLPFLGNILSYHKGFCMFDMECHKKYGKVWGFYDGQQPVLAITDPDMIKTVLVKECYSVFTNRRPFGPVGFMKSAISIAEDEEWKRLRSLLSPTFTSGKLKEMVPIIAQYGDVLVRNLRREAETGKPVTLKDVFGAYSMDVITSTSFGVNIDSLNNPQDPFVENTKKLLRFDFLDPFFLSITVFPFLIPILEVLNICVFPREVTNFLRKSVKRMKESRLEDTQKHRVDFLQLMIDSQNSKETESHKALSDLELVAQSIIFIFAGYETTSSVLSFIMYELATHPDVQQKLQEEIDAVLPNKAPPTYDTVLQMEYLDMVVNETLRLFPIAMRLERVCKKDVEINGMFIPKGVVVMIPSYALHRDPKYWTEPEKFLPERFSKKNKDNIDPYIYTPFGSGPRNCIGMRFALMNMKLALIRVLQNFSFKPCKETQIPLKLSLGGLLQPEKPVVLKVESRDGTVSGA
Sequence of Cytochrome P450 1A2 (Homo sapiens) (P05177 whole entry, looked up): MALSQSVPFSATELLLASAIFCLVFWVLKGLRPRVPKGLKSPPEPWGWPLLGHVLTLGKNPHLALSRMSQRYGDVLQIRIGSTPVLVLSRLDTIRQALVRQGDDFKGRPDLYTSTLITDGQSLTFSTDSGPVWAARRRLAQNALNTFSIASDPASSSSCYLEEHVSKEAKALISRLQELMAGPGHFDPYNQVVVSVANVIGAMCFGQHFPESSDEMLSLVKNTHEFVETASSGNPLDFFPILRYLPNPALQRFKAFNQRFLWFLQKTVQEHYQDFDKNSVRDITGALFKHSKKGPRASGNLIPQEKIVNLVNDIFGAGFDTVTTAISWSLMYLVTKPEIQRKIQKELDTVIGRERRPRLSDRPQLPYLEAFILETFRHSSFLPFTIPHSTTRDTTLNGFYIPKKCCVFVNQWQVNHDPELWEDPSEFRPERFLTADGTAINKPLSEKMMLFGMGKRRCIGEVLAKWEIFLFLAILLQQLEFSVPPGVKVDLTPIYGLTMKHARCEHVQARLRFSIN
Sequence of Cytochrome P450 2C19 (Homo sapiens) (P33261 whole entry, looked up): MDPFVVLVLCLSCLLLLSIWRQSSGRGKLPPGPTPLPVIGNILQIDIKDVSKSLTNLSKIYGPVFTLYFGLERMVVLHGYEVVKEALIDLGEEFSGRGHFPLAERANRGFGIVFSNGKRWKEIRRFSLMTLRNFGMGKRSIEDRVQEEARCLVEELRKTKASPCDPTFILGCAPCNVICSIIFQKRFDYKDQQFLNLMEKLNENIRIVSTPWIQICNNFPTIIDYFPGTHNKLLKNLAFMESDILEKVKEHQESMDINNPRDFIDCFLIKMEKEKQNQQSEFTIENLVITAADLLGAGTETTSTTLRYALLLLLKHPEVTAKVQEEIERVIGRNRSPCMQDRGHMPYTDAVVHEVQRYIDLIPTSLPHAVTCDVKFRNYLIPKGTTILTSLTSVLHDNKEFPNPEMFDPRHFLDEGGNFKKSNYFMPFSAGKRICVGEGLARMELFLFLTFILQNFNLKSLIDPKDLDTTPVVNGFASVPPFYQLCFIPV

| Structure (SMILES) | Potency [1] | Potency [2] | Potency [3] | Potency [4] | Potency [5] | Potency [6] | Potency [7] | Potency [8] | Potency [9] |
| --- | --- | --- | --- | --- | --- | --- | --- | --- | --- |
| Cc1cccc(N)c1N | inactive | inactive | inactive | 61.2 µM (active) and 17.8 µM (active) | 38.6 µM (active) and 35.6 µM (active) | 34.4 µM (active) and 35.6 µM (active) | 7.7 µM (active) and 14.2 µM (active) | 3.86 µM (active) and 11.2 µM (active) | – |
| Brc1ccc(Oc2cc(Br)c(Br)cc2Br)c(Br)c1 | inactive | inactive | inactive | 35.6 µM (active) and inactive | 1.78 µM (active) and 1.27 µM (active) | 31.7 µM (active) and 18 µM (active) | 31.7 µM (active) and 32 µM (active) | inactive | inactive |
| CC(C)(OOC(C)(C)c1ccccc1)c1ccccc1 | inactive | inactive | inactive | 35.1 µM (active) and inactive | 35.1 µM (active) and 6.33 µM (active) | 31.3 µM (active) and 31.7 µM (active) | inactive | inactive | inactive |
| O=[N+]([O-])c1ccc(O)c([N+](=O)[O-])c1 | inactive | inactive | inactive | inactive | inactive | 63.5 µM (active) and 39.9 µM (active) | inactive | inactive | inactive |
| C#C[C@]1(O)CC[C@H]2[C@@H]3CCC4=CC(=O)CC[C@]4(C)[C@H]3CC[C@@]21C | inactive | inactive | inactive | inactive | 6.33 µM (active) and 1.38 µM (active) | – | – | inactive | – |
| CCCCNC(=O)n1c(NC(=O)OC)nc2ccccc21 | inactive | inactive | inactive | inactive | 79.3 µM (active) | – | 25.1 µM (active) and 28.3 µM (active) | inactive | – |
| CCOC(=S)S | – | – | – | – | – | – | – | – | inactive |
| Oc1cc(Cl)ccc1Oc1ccc(Cl)cc1Cl | inactive | – | inactive | inactive | 459 nM (active) and 389 nM (active) | – | 30.1 µM (active) and 17.4 µM (active) | inactive | – |
| CCN(CC)C(=O)/C(Cl)=C(\C)OP(=O)(OC)OC | inactive | – | inactive | inactive | inactive | inactive | inactive and 39.9 µM (active) | inactive | inactive |
| S=C1NCCN1 | – | – | – | – | – | – | – | – | inactive |
| C1=Cc2cccc3cccc1c23 | inactive | inactive | inactive | inactive | – | inactive | 31.2 µM (active) and 25.2 µM (active) | inactive | inactive |
| O=C(O)CC[N+](=O)[O-] | inactive and 28.3 µM (active) | inactive and 7.96 µM (active) | inactive | inactive | inactive | – | inactive | inactive | – |
| CCC(C)c1ccc(O)cc1 (centres undefined) | inactive | inactive | inactive | inactive | inactive | – | 35.9 µM (active) and 31.7 µM (active) | inactive | inactive |
| C=C(C)[C@H]1Cc2c(ccc3c2O[C@@H]2COc4cc(OC)c(OC)cc4[C@@H]2C3=O)O1 | inactive | inactive | inactive | inactive and 38.9 µM (active) | – | 5.09 µM (active) and 6.33 µM (active) and 9.77 µM (active) | inactive | – | – |
| CC(C)(c1cc(Cl)c(O)c(Cl)c1)c1cc(Cl)c(O)c(Cl)c1 | – | – | inactive | inactive | 35.6 µM (active) and 28.3 µM (active) | 35.6 µM (active) and 31.7 µM (active) | inactive | 63.3 µM (active) | inactive |
| O=c1oc2ccccc2c(O)c1C(CC(O)c1ccc(-c2ccc(Br)cc2)cc1)c1ccccc1 (centres undefined) | inactive | inactive | inactive | inactive | – | 3.37 µM (active) and 3.47 µM (active) | inactive | – | – |
| CC(C)NC(C)C | inactive | inactive | inactive | inactive | inactive | inactive | inactive | inactive | – |
| CCCCCCCCCCCOC(=O)c1ccccc1C(=O)OCCCCCCCCCCC | inactive | inactive | inactive | inactive | inactive | inactive | inactive | inactive | – |
| ClC1C(Cl)C(Cl)C(Cl)C(Cl)C1Cl (centres undefined) | – | – | – | inactive and 39.9 µM (active) and 71 µM (active) | – | 32.4 µM (active) and 35.6 µM (active) and 31.7 µM (active) | – | – | – |
| Oc1cc(Cl)ccc1Cl | inactive | inactive | inactive | inactive | inactive | inactive | 36.6 µM (active) and 31.7 µM (active) | inactive | – |
| Oc1ccc(-c2ccccc2)cc1 | inactive | inactive | inactive | 31.3 µM (active) | 35.1 µM (active) and 35.6 µM (active) | 39.4 µM (active) | 11.1 µM (active) and 11.2 µM (active) | inactive | – |

| Structure (SMILES) | Potency [1] | Potency [2] | Potency [3] | Potency [4] | Potency [5] | Potency [6] | Potency [7] | Potency [8] | Potency [9] |
| --- | --- | --- | --- | --- | --- | --- | --- | --- | --- |
| N[C@@H](Cc1ccc(N(CCCl)CCCl)cc1)C(=O)O | – | – | – | 34.1 µM (active) and 34.7 µM (active) | 8.57 µM (active) and 17.4 µM (active) | 17.1 µM (active) and 27.5 µM (active) | – | – | inactive |
| NNC(N)=S | inactive | inactive | inactive | inactive | 73.8 µM (active) | – | 20.8 µM (active) and 31.7 µM (active) | inactive | inactive |
| CC(C)(C)c1ccccc1O | inactive | inactive | inactive | inactive | inactive | inactive | – | inactive | – |
| COc1ccc(C(CN(C)C)C2(O)CCCCC2)cc1 (centres undefined) | – | – | – | – | – | – | – | – | inactive |
| Cc1cc(Cl)ccc1OCCCC(=O)O | inactive | inactive | inactive | inactive | 82.8 µM (active) and inactive | – | inactive | inactive | – |
| N#CCCCl | inactive | inactive | inactive | inactive | 77.7 µM (active) and inactive | inactive | inactive | inactive | – |
| Oc1c(Cl)c(Cl)c(Cl)c(Cl)c1Cl | inactive | inactive | inactive | inactive and 796 nM (active) | 34.9 µM (active) and 15.9 µM (active) and inactive | – | 62 µM (active) and 35.5 µM (active) and 79.6 µM (active) | inactive | inactive |
| Nn1cnnc1 | inactive | inactive | inactive | inactive | 19.3 µM (active) and 71 µM (active) | 34.4 µM (active) | – | inactive | inactive |
| O=[N+]([O-])c1c(Cl)c(Cl)c(Cl)c(Cl)c1Cl | inactive | – | inactive | 31.6 µM (active) and inactive | inactive | inactive | 8.9 µM (active) and 1.59 µM (active) | inactive | inactive |
| CCCCOCCOP(=O)(OCCOCCCC)OCCOCCCC | inactive | inactive | inactive | – | 7.98 µM (active) and 8.94 µM (active) | 8.95 µM (active) and 15.9 µM (active) | – | 8.95 µM (active) and 15.9 µM (active) | – |
| CCC(C)(C)c1ccc(O)cc1 | inactive | inactive | inactive | inactive | inactive | 71.8 µM (active) and 63.3 µM (active) | inactive | inactive | – |
| c1ccc(P(c2ccccc2)c2ccccc2)cc1 | inactive | inactive | inactive | – | 10.2 µM (active) and 7.1 µM (active) | 12.9 µM (active) and 7.96 µM (active) | inactive | inactive | – |
| Nc1ccncc1 | inactive | inactive | inactive | inactive | inactive | – | – | inactive | inactive |
| Nc1ccc(-c2ccc(N)c(N)c2)cc1N | – | – | – | 28.2 µM (active) | 19.9 µM (active) and 3.56 µM (active) | 17.8 µM (active) and 2.83 µM (active) | 35.5 µM (active) | 5.01 µM (active) and 2.83 µM (active) | – |
| C=C(C)C(=O)OCC1CO1 (centres undefined) | inactive | inactive | inactive | inactive | inactive | inactive | inactive | inactive | – |
| C=CC(=O)OCCO | inactive | inactive | inactive | inactive | inactive | inactive | – | inactive | – |
| CC(C)c1ccc(CO)cc1 | inactive | inactive | inactive | inactive | – | 39.9 µM (active) | – | inactive | inactive |
| N#CC(Br)Br | inactive | inactive | inactive | 31.5 µM (active) and inactive | inactive | inactive | inactive | inactive | – |
| C[C@]12CCC(=O)C(O)=C1CC[C@@H]1[C@@H]2CC[C@]2(C)C(=O)CC[C@@H]12 | inactive | inactive | inactive | 31.7 µM (active) | 20 µM (active) | – | inactive | – | inactive |
| CCOC(=O)C(C)OC(=O)c1cc(Oc2ccc(C(F)(F)F)cc2Cl)ccc1[N+](=O)[O-] (centres undefined) | inactive | inactive | inactive | – | 6.3 µM (active) and 6.33 µM (active) | 7.06 µM (active) and 7.1 µM (active) | inactive | inactive | – |
| CNC(=O)Oc1cccc2c1OC(C)(C)O2 | 1.65 µM (active) and 356 nM (active) | 826 nM (active) and 224 nM (active) | 10.4 µM (active) and 5.03 µM (active) | inactive | 36.9 µM (active) and 71 µM (active) | – | 35.6 µM (active) | inactive | inactive |
